High-throughput results from PubChem.
Pf growth 48h – inhibits P. falciparum growth in the first generation, 48 h. P. falciparum luciferase growth in erythrocytes, 48 h. Potency, µM (titrated, usually from 28.7 µM), for inactives: top-dose activity change, negative = inhibition, hits mostly inhibitors. 310,000 compounds, 5.9% hits. AID 504832; note: potency is the fitted concentration of half-maximal effect; % is set by controls: 0 for no effect and ±100 for the full control effect
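Read-out is firefly luciferase luminescence from an integrated reporter in P. falciparum, so falling signal marks reduced parasite growth. Infected erythrocytes were at 2% hematocrit and 0.1% parasitemia (final) in Albumax-supplemented RPMI 1640.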
Lassa entry inh – inhibitors of Lassa virus binding or cell entry | Lassa virus pseudotype entry inhibition, cell reporter | Potency, µM (highest dose often 37.9 µM), inactives show top-dose activity change, negative = inhibition, usual class: inhibitors | 300,000 compounds, 1.2% hits | AID 540256; calls by dose curve; tested in HEK293 cells; note: potency is the fitted concentration of half-maximal effect; % is set by controls: 0 for no effect and ±100 for the full control effect; nearly all actives have a fitted effect of over 50% in size
Shiga inhibitor – blocks Shiga toxin action in Vero cells | Vero cells, Shiga toxin protein synthesis inhibition reporter | inhibition, % at 38.7 µM | 290,000 compounds, 9.2% hits; in the data active = inhibition mostly above about 28%, no sharp cut-off; inactive = mostly below about 43%; note: 0% is about no effect
Marburg entry inh – Marburg virus entry inhibition. Marburg virus pseudotyped entry inhibition, cell reporter. Potency, µM (doses to about 37.8 µM), inactives show top-dose activity change, negative = inhibition, actives largely listed as inhibitors. 300,000 compounds, 1.8% hits; calls by dose curve; tested in HEK293 cells; note: potency is the fitted concentration of half-maximal effect; % is set by controls: 0 for no effect and ±100 for the full control effect
Cycloheximide cs – counter-screen hit for Shiga toxin inhibitors, cycloheximide; 300,000 compounds, 12% hits; max response, %; cell reporter, cycloheximide protein synthesis inhibition counterscreen; AID 2314; in the data active = max response mostly above about 13%, no sharp cut-off; inactive = mostly below about 14%; note: read at 38.3 µM for the half of the compounds with a filed dose; 0% is about no effect
Pf growth 96h – inhibits malaria parasite growth, 96 h; P. falciparum luciferase reporter growth, 96 h; Potency, µM (highest dose often 28.7 µM), for inactives: at the top dose activity change, negative = inhibition, most hits filed as inhibitors; 320,000 compounds, 6.9% hits; AID 504834; note: potency is the fitted concentration of half-maximal effect; % is set by controls: 0 for no effect and ±100 for the full control effect
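P. falciparum expressing integrated firefly luciferase, in erythrocytes at 2% hematocrit, 0.05% parasitemia, incubated with compounds 96 h at 37 C, 5% CO2. Growth inhibition read as loss of luminescence; two-generation exposure targets delayed-death apicoplast inhibitors.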
The depositor's hits bear a star; ? = inconclusive; . = no result shown; ! = repeats disagree; [ ] = dose if it differs, or a comment. This is a sample that favours compounds with a hit; in the whole collection about 19% have one here. Unless noted, calls come from the whole dose curve; as a rule, active = well fitted inhibition curve with a large enough effect; inconclusive = small, poorly fitted or top-dose-only effect, or another doubt; inactive = no such curve, though single readings can be large or run the other way.

SMILES | Pf growth 48h | Lassa entry inh | Shiga inhibitor | Marburg entry inh | Cycloheximide cs | Pf growth 96h
COc1cccc(-c2ccc(C#N)c(SCC(=O)NCc3ccco3)n2)c1 | -2.5% | . | -2.8 | . | 10.9 | -4.8%
CCOC(=O)c1c(C)[nH]c(C)c1C(=O)CN1C(=O)NC2(CCCCCC2)C1=O | 6.57µM* | . | . | . | . | ?
COc1ccc(CCN2C(=O)c3cccc4cccc(c34)C2=O)cc1OC | 3.5% | 16.7% | 11.4 | 25.5% | 11.0 | ?
CCN1CCCC1CNCc1cccc(OC)c1OCc1ccccc1 (stereo unspecified) | -26.4% | 6.2% | -5.1 | -13.1% | 2.7 | 11.7µM*
COc1cc(OC)cc(-c2cc3nc(C)c(CCC(=O)NCCc4cccc(C)c4)c(C)n3n2)c1 | . | 7.4%[46.1 µM] | . | -7.2%[46.1 µM] | . | .
COc1ccc(NC(=O)C2CCN(S(=O)(=O)c3ccc(N4CCCC4=O)cc3)CC2)cc1OC | ? | 17.3%[46.1 µM] | -2.4 | -15.8%[46.1 µM] | 1.7 | 13.1µM*
CC1CC(C)CN(CCOc2ccc(Cl)cc2Cl)C1 (stereo unspecified) | 10.4µM* | ? | -15.1 | ? | 1.2 | ?
Cc1ccccc1NC(=O)CC1NCCNC1=O (stereo unspecified) | . | -0.8%[46.1 µM] | . | 1.0%[46.1 µM] | . | .
CCCCN(CCCC)CC(O)COc1ccccc1Br (stereo unspecified) | 4.15µM* | ? | 12.1 | ? | -4.5 | 93.1%
CCc1cccc(CC)c1-n1c(SCC(=O)c2c(N)n(C)c(=O)n(C)c2=O)nnc1-c1cccnc1 | 3.1% | 5.5% | 15.3 | 9.3% | -4.7 | 44.0%
O=C(N/N=C/c1ccc(F)cc1)c1sccc1OCc1ccc(F)cc1 | -28.1% | ? | 50.5 | 2.24µM* | 12.8 | ?
Cc1cc(C)c(C(=O)c2ccc(C(=O)N(C(C)C)C(C)C)cc2)c(C)c1 | . | -19.4% | 5.2 | -32.2% | 1.5 | ?
Cc1[nH]c2ccccc2c1SCCNC(=O)c1ccc(S(=O)(=O)N2CCCC2)cc1 | ? | 4.0% | -9.6 | -24.3% | -5.9 | 13.1µM*
COc1ccc(CCNC(=O)[C@H](C)N2C(=O)N3CCc4c([nH]c5ccccc45)[C@@]3(C)C2=O)cc1OC | ? | . | 16.9 | . | 7.1 | -5.0%
Cc1ccc(-c2csc(N3CCN(c4ccc5nc(-c6ccncc6)n(CCN6CCCCC6)c5c4)CC3)n2)cc1 | 1.47µM* | . | 5.0 | . | 13.4 | ?
O=C(O)c1ccc(-c2nc(-c3ccc(Cl)cc3)cs2)cc1 | 210.1% | . | 81.2* | . | 32.1* | 358.3%
COc1ccccc1CNC(=O)c1ccc2nc(-c3ccccc3)c(-c3ccccc3)nc2c1 | . | 26.7%[46.1 µM] | . | . | . | .
C/C(=N\NC(=O)c1ccco1)c1ccc(NC(=O)C(F)(F)F)cc1 | 48.1% | . | 60.6* | . | 56.8* | 30.4%
CCS(=O)(=O)c1ccc2oc(Nc3ccc(C(C)(C)C)cc3)nc2c1 | ? | -24.6% | 3.5 | -4.7% | -1.5 | -29.4%
O=C(N/N=C/C1CC2C=CC1C2)c1ccccc1O (stereo unspecified) | -13.2% | . | 68.3* | . | 39.9* | 19.7%
CCOc1ccc(/C=N/N2C(C)CCCC2C)cc1OC (stereo unspecified) | . | . | 12.0 | . | -2.3 | 10.4µM*
O=C(Nc1cccc(Cl)c1)C1C2C=CC3(O2)C1C(=O)N(CCN1CCCCC1)C3C(=O)NC1CCCCC1 (stereo unspecified) | ? | -11.7%[46.1 µM] | 12.3 | ? | -5.3 | 5.22µM*
CCc1ccc(NS(=O)(=O)c2ccc(OC)c3ncccc23)cc1 | 15.3% | -9.5%[46.1 µM] | 2.0 | 7.0%[46.1 µM] | -3.4 | 39.5%
O=c1c2ccc([N+](=O)[O-])c3cccc(c32)c2nc3ccccc3n12 | 1.7% | . | 13.3 | . | -1.3 | 17.2%
Cc1ccc(OCc2ccc(C(=O)Nc3c(C)nn(Cc4c(F)c(F)c(F)c(F)c4F)c3C)o2)c([N+](=O)[O-])c1 | ? | ? | 10.6 | 16.4µM* | 9.6 | ?
SMILES | Pf growth 48h | Lassa entry inh | Shiga inhibitor | Marburg entry inh | Cycloheximide cs | Pf growth 96h
Cn1nc(C(=O)N2CCN(S(=O)(=O)c3ccc(Cl)cc3)CC2)c2ccccc2c1=O | -28.8% | ? | . | -23.6% | . | ?
COc1cc(C(=O)Nc2nc(OC)c(-c3ccccc3)c(OC)n2)cc(OC)c1OC | ? | ? | -20.3 | ? | -0.5 | .
COc1ccc(NC(=O)c2ccccc2NC(=O)CSc2ccc(C)cc2)cc1 | 30.9% | -24.8% | 8.0 | ? | 5.8 | 37.7%
O=C(CSc1nnc(-c2cccnc2)n1-c1ccccc1)Nc1ccccn1 | 15.9% | 16.2% | 25.3 | -4.7% | -1.0 | 10.4µM*
COC(=O)c1cc(-c2c(-c3ccc4c(c3)OCO4)noc2-c2ccsc2)cc([N+](=O)[O-])c1 | 0.0% | . | 30.4 | . | 24.6* | ?
C=CCNC(=O)C1CCN(S(=O)(=O)c2ccc(Br)cc2)CC1 | 10.4µM* | -6.0% | 24.5 | -9.8% | 6.7 | .
O=C(NNC(=O)c1ccccc1O)c1ccc(Cl)cc1 | 83.7% | -1.5% | 47.9* | -7.9% | 32.9* | 242.7%
CCS(=O)(=O)N1CCN(c2ccnc3cc(Cl)ccc23)CC1 | 11.7µM* | -4.7% | -5.0 | ? | -0.7 | 10.4µM*
N#Cc1c(C(F)(F)F)cc(-c2ccccc2)nc1SCC(=O)Nc1sc2c(c1C#N)CCC2 | ? | 13.0% | -9.3 | 9.6% | -2.2 | 11.7µM*
O=C(NCCc1cn2ccsc2n1)c1cccs1 | 29.7% | . | 24.9* | . | 23.3* | 18.6%
Cc1nc(-c2cccc(NC(=O)c3cc4cc(Br)ccc4oc3=O)c2)cs1 | ? | 4.3% | -8.9 | -2.9% | 4.6 | ?
COC(=O)c1ccc2ncccc2c1 | 8.7% | 0.0% | 27.4 | -1.2% | 10.0 | -23.9%
CCOC(=O)c1nc(C)n(-c2ccc(Cl)cc2)n1 | 30.7% | 1.1% | 11.8 | -14.5% | 19.8* | 20.6%
COc1cc(OC)cc(C(=O)NCC(=O)OCC(=O)c2cc(C)n(Cc3ccco3)c2C)c1 | -6.1% | -5.4% | 23.6 | 5.4% | -1.4 | 18.8%
CC1CCCN(C(=O)c2ccc3c(c2)OCO3)C1 (stereo unspecified) | 13.1% | 22.1%[46.1 µM] | 22.2 | ? | 4.4 | 52.3%
CNC(=O)c1c(NC(=O)c2cccc(N3C(=O)CCC3=O)c2)sc2c1CCCC2 | 15.8% | -1.9% | 25.4 | 5.7%[46.1 µM] | 16.2 | 11.6%
CCOc1ccc(N(CC(=O)Nc2ccccc2C)S(=O)(=O)c2c(C)[nH]c(=O)[nH]c2=O)cc1 | ? | . | 8.0 | . | -4.4 | -4.9%
Cc1ccc(NC(=O)C(=O)NCc2ccccn2)cc1 | 220.5% | -7.8%[46.1 µM] | 87.2* | 5.5%[46.1 µM] | 29.4* | 13.2%
Cc1ccc(CNC(=O)c2nnn(-c3cccc(C)c3)c2N)cc1 | 8.4% | 2.3% | -6.6 | ? | 10.0 | -21.4%
c1ccc(SCCOCCN2CCOCC2)cc1 | -9.9% | -19.7% | 25.1 | -2.2% | 14.8* | -14.7%
CCCn1cnc2c(SCc3ccccn3)nc(N)nc21 | . | 11.4%[46.1 µM] | . | 9.0%[46.1 µM] | . | .
Cn1c(=O)oc2cc(S(=O)(=O)NC(Cc3ccccc3)C(=O)N3CCCCC3)ccc21 (stereo unspecified) | . | . | -9.6 | . | -1.5 | 6.5%
